According to the supplement of paper PMC3334620:
In all, about 33,000 sequences were measured (“E-score (-0.5 to 0.5)”: median about -0.015, highest 2% from about 0.3 on). The sample holds the highest values, similar sequences and a random draw of the others, so the mix is not that of the screen.

What follows are sequences tested against T1, Abf1 (UniProt P14164) (assay: PBM E-score (8-mer binding enrichment) (E-score (-0.5 to 0.5)); higher = stronger / more preferred TF binding). Settings: protein concentration: 200 nM; construct: GST-full length.
T1 sequence: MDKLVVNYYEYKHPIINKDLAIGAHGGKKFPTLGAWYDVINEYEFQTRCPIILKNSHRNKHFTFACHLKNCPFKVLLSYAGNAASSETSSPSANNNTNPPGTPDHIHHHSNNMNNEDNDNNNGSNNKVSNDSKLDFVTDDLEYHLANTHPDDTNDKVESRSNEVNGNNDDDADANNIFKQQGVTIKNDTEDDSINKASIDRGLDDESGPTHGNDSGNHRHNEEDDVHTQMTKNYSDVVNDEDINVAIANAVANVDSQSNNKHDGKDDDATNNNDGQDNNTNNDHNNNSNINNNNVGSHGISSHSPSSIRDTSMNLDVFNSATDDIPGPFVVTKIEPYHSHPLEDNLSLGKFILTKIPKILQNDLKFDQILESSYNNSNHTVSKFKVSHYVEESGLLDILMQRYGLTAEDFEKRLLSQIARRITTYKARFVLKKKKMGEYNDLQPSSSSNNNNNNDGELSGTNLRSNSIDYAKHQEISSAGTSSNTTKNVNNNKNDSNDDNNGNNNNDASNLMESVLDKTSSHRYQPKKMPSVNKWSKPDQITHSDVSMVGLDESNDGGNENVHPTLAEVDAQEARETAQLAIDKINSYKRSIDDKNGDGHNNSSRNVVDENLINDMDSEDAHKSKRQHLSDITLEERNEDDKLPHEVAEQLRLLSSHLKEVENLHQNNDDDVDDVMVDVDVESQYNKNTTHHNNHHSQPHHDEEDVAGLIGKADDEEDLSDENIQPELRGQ
Summary of the method: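 Detection of bound protein used fluorescent anti-GST, with scans normalised by masliner. The proteins were GST-tagged yeast transcription factors applied at about 100-200 nM to universal all-10-mer Agilent arrays made double-stranded by primer extension. Each ungapped eight-base word, pooled with its reverse complement, was scored with an E-score from the Universal PBM Analysis Suite.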

| Sequence | PBM E-score |
| --- | --- |
| ACCGTGCC | 0.0366 |
| CGATACAG | -0.0796 |
| ATTATGTA | 0.239 |
| AGTGACAG | 0.292 |
| ACCGTACT | 0.286 |
| ACGGCGCG | 0.324 |
| GGGGCATA | -0.184 |
| ATCGTATA | 0.326 |
| CAGGGCCA | -0.227 |
| ATTAGTGG | 0.1 |
| CATTGCCG | 0.0936 |
| ATACGGAC | 0.142 |
| TAATATGA | 0.261 |
| GGTAGGAA | -0.0834 |
| ACTATCAT | 0.184 |
| CGTTCGTC | 0.358 |
| GAGTGAGC | 0.033 |
| ATCATAAA | 0.303 |
| ATTTATAA | 0.176 |
| CTATGATA | 0.143 |
| GGACCCCC | -0.249 |
| AAGATAAT | 0.0926 |
| ACCACACA | -0.0452 |
| TCAAACAA | -0.127 |
| GTGCCTTA | 0.0147 |

| Sequence | PBM E-score |
| --- | --- |
| GATCGGGC | -0.195 |
| ACATCGTG | 0.185 |
| CGTTACAA | 0.195 |
| TCGATTAA | 0.0311 |
| AATAACGC | -0.118 |
| CTCATTTC | 0.0189 |
| CAGAATTC | 0.0421 |
| GGCCGTAC | 0.367 |
| CGACGACG | 0.177 |
| ACAGGGGC | -0.194 |
| CTTCGTCC | 0.0852 |
| ACGTGCAC | 0.112 |
| GCACCCTA | -0.149 |
| GGACGACC | 0.0608 |
| ATGACCTA | 0.235 |
| CGTACACC | -0.0081 |
| AAGACATA | 0.103 |
| ATTATGCA | -0.114 |
| TACGAACA | 0.351 |
| GAGAAGGA | -0.18 |
| TCATCAGA | 0.094 |
| AGGTTTGA | -0.188 |
| CTTGGGGC | -0.247 |
| CCGTATGC | 0.0398 |
| AACCGGTT | 0.0655 |

| Sequence | PBM E-score |
| --- | --- |
| AGTACGAC | 0.18 |
| ACTCGTCT | 0.0807 |
| CCCCGCGG | -0.255 |
| CCGTACGC | 0.241 |
| CTGGATGA | 0.0651 |
| ATCGTTTC | 0.325 |
| AGGGTGGG | -0.0843 |
| CGCCGCCG | -0.223 |
| AACGATTA | 0.172 |
| TGATCACA | 0.292 |
| AGTGAAGG | -0.145 |
| CATGTCAG | 0.0449 |
| CGTATAAG | 0.349 |
| ACATTGGG | -0.0776 |
| GTCATCAC | 0.334 |
| TGACAAAA | 0.304 |
| TCGTGTAA | 0.343 |
| AATTTGCC | -0.136 |
| CGTAGAAA | 0.318 |
| ACGTACAT | 0.244 |
| ACTGAAGT | -0.0998 |
| ATACGATC | 0.307 |
| ACCGTGCT | 0.139 |
| ATATCACC | 0.438 |
| ACGTATGG | 0.136 |

| Sequence | PBM E-score |
| --- | --- |
| AATAAATA | 0.32 |
| AATCACGG | 0.213 |
| GACGTGCA | 0.358 |
| TCGTACGA | 0.455 |
| AAGATCAT | 0.289 |
| CCTACGTC | 0.0219 |
| ACAGTGAC | 0.259 |
| ACGATAAC | 0.224 |
| GCAGGTAC | -0.221 |
| GAACGCGA | -0.146 |
| AGGGACCG | -0.0817 |
| CATACGAA | 0.267 |
| ATCATCAA | 0.26 |
| CGTATGAG | 0.189 |
| GAATGAGA | 0.0436 |
| CATCGTAA | 0.106 |
| CCGTGTCA | 0.268 |
| GCGTCATA | 0.138 |
| ACGATGGC | 0.0358 |
| CGCTGCCG | -0.0244 |
| AATGATCA | 0.347 |
| AGTTCGTA | 0.264 |
| GAAGGGTC | -0.227 |
| CAAACGGG | -0.0186 |
| ATGTGACA | 0.288 |

| Sequence | PBM E-score |
| --- | --- |
| CTGACAAA | 0.0266 |
| CGTACGAG | 0.343 |
| ATACGACA | 0.296 |
| CACGCTCC | -0.00778 |
| CATGATGC | 0.123 |
| CAAAATGA | 0.275 |
| ATACATTC | 0.0799 |
| ATGACATG | 0.358 |
| AAGAATGA | 0.293 |
| ATATCACA | 0.282 |
| TCGTGGAA | 0.336 |
| CCGTCATC | 0.128 |
| ATTACGTG | 0.176 |
| ATCACGGA | 0.246 |
| AATTCGTA | 0.307 |
| AGTACGAA | 0.368 |
| ACATACCT | -0.0525 |
| ATAAATTG | 0.115 |
| GCCACTTA | -0.0218 |
| AAACTCCT | -0.13 |
| AATACGAC | 0.278 |
| ATTAGCGA | 0.136 |
| ACGGTATC | 0.182 |
| ATCGCATC | 0.0782 |
| GATGGGCC | -0.28 |

| Sequence | PBM E-score |
| --- | --- |
| GGGATCAC | -0.0214 |
| CCACTCTC | -0.22 |
| CTTTTAGA | -0.028 |
| CCGTCTAA | 0.266 |
| ATGTCAGC | 0.0322 |
| CACGGCAA | 0.219 |
| TGCGACAA | 0.0936 |
| GGTGTACA | -0.178 |
| CTACGGTA | 0.138 |
| ATCAGCGA | -0.0614 |
| CATACGCC | -0.00293 |
| AACCGTCC | -0.0986 |
| ATTATCAG | 0.0821 |
| ATGATAAT | 0.377 |
| CAGCTATA | -0.191 |
| AATTATCC | 0.0502 |
| GACATCAA | 0.178 |
| ATAAATAG | 0.104 |
| ACGCTGAT | 0.0221 |
| ACTTACCT | -0.165 |
| ACATCTGA | -0.0545 |
| ACTGATAT | 0.108 |
| GCATATCC | 0.179 |
| AGGTGACA | 0.362 |
| CCGCGCAC | -0.209 |

| Sequence | PBM E-score |
| --- | --- |
| GATCGCGA | 0.315 |
| CATCACAA | 0.0688 |
| CCGTGAAA | 0.381 |
| GAGCAAGC | -0.0234 |
| GGGATACA | -0.0572 |
| ATTTTTGC | 0.113 |
| AATGACGT | 0.125 |
| AACTGCTG | -0.0316 |
| AAAGTATA | 0.101 |
| ATATCGCG | 0.382 |
| TACAACCA | -0.0973 |
| ACGACTAA | 0.0761 |
| TCACGCCA | 0.113 |
| AACCGTGC | 0.306 |
| TCGAAAAA | 0.157 |
| ACTCATCC | 0.227 |
| GCCGAAAC | -0.0478 |
| ATGGTACA | -0.0607 |
| TAGAGTGA | 0.248 |
| CCTACGAC | 0.288 |
| ACACCGTA | 0.0493 |
| CAGACTCA | -0.218 |
| CAATGAAC | -0.0206 |
| AATAATTA | 0.2 |
| ATGATCTA | 0.297 |

| Sequence | PBM E-score |
| --- | --- |
| GCACACAA | -0.00644 |
| AAACGATT | 0.292 |
| CACATCAC | 0.244 |
| TCGTACAA | 0.402 |
| AGCACTAA | 0.154 |
| GAAATTCA | 0.0636 |
| CGTATATA | 0.357 |
| AGTATTTA | 0.152 |
| ATATAAAG | 0.146 |
| AATTGACT | -0.00646 |
| TTACATAA | 0.197 |
| CTATCACC | 0.226 |
| GCCGTCAC | 0.0578 |
| AAACACCC | -0.0385 |
| TAGTGAGA | 0.0964 |
| CCGAACGA | 0.251 |
| ATGACACC | 0.187 |
| AATTATCA | 0.34 |
| CGTACTAA | 0.329 |
| AATATCGT | 0.398 |
| GATCCTAA | 0.0497 |
| GATAGGTA | 0.0863 |
| AGTATGAC | 0.186 |
| GCACGTCA | 0.0421 |
| GATTGGTA | 0.109 |

| Sequence | PBM E-score |
| --- | --- |
| AAAAACGT | 0.0618 |
| ACGTGACT | 0.174 |
| AGTTCGGG | 0.0167 |
| AGGCTTAT | -0.0827 |
| AGTATAAG | 0.0186 |
| GCGTGCAA | 0.0992 |
| CGTACAAA | 0.408 |
| CGTTTGGC | 0.0893 |
| ATACAGTG | 0.011 |
| AATGGGTG | -0.0386 |
| CTCGTACA | 0.342 |
| ATATGATA | 0.316 |
| AAGTCACG | 0.268 |
| AGCGGTAC | -0.161 |
| ATTCGTAC | 0.408 |
| ACTGAAAT | -0.0641 |
| TATCATGA | 0.306 |
| AGGTTATC | 0.0463 |
| TATCACAA | 0.25 |
